MCF10A rerep – induces DNA re-replication in MCF 10a normal breast cells | Potency, µM (highest dose often 46.1 µM), inactives show at the top dose activity, positive = re-replication, most hits filed as activators | actives 2.9% (n = 350,000) | MCF 10A DNA re-replication, Hoechst nuclear intensity, 48 h | AID 624296; note: % of control where 0% means no effect; nearly all actives have a fitted effect of over 50% in size
KB-3-1 tox – kills parental KB-3-1 adenocarcinoma cells. KB-3-1 viability, CellTiter-Glo ATP luminescence, 72 h. Potency, µM (doses to about 46.1 µM), usual class: cytotoxic. actives 1.4% (n = 400,000). AID 1347075; note: % is set by controls: 0 for no effect and ±100 for the full control effect; nearly all actives have a fitted effect of over 60% in size
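72 h, 37 °C compound treatment of KB-3-1 parental cells; CellTiter-Glo added, 10 min, luminescence read. Data corrected against DMSO-only plates and normalized before curve fitting.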
SW480 rereplic – inducers of DNA re-replication in SW480 colon cancer cells; AID 624297; SW480 DNA re-replication, Hoechst DNA content imaging, 48 h; actives 1.8% (n = 340,000); Potency, µM (top dose mostly 46.1 µM), for the others: at the top dose re-replication activation, actives largely listed as activators; note: % of control where 0% means no effect; nearly all actives have a fitted effect of over 55% in size
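Quantitative HTS format with DMSO vehicle controls; 48 hr drug incubation at 37 C, then 40 min Hoechst staining and scanning imager measurement at 405 nm excitation.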
KB-V1 cytotox – KB-V1 MDR subline cytotoxicity; KB-V1 MDR cells viability, CellTiter-Glo, 72 h; Potency, µM (titrated, usually from 46.1 µM), usual class: cytotoxic; actives 3.4% (n = 400,000); note: % is set by controls: 0 for no effect and ±100 for the full control effect; nearly all actives have a fitted effect of over 60% in size
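KB-V1 MDR subline cells in DMEM (phenol-red free, 10% FBS) exposed to compounds in qHTS concentration series for 72 h at 37 degrees C. Viability read by CellTiter-Glo luminescence; concentration-effect curves fitted after normalization and correction.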
PINK1 expr mod – PINK1 expression modulation; Potency, µM (top dose mostly 76.6 µM), for the others: top-dose activation (PINK1 increase), actives largely listed as activators; PINK1 immunofluorescence, high-content cytometry, 24 h; actives 0.2% (n = 410,000); active = well fitted activation curve with a large enough effect; inconclusive = small, poorly fitted or top-dose-only effect; cell line not stated here; note: % of control where 0% means no effect; nearly all actives have a fitted effect of over 65% in size
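PINK1 protein, normally rapidly degraded, was detected by immunofluorescence after 24 hour compound treatment of a stable cell line. Titration data (5 concentrations) came from laser-scanning cytometry, with CCCP-treated wells as controls.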
12-LOX inh – blocks human arachidonate 12S-lipoxygenase. P18054. purified 12hLO, xylenol orange hydroperoxide absorbance. Potency, µM (titrated, usually from 108 µM), for inactives: at the highest dose activity change, negative = inhibition, hits mostly inhibitors. actives 1.1% (n = 580,000). AID 1671190; note: % is set by controls: 0 for no effect and ±100 for the full control effect
Target sequence (P18054 whole entry, looked up): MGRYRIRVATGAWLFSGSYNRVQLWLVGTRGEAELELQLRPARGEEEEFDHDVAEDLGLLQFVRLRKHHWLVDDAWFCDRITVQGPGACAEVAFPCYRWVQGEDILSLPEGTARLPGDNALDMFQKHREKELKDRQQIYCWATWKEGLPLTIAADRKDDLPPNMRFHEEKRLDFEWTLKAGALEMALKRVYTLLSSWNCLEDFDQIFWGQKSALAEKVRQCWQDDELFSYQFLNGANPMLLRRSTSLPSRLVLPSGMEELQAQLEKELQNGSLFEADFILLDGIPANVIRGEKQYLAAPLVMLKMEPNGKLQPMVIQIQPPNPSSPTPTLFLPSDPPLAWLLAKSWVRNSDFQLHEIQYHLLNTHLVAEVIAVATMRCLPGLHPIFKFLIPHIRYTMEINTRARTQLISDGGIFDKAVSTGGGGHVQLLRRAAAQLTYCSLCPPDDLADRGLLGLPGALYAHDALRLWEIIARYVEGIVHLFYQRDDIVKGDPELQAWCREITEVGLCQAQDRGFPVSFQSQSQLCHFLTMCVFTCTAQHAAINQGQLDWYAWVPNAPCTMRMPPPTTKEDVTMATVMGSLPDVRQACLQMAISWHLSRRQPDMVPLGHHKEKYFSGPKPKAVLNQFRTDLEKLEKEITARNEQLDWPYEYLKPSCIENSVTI
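Hydroperoxide product was detected by ferrous iron/xylenol orange as the 573 to 405 nm absorbance ratio. Arachidonic acid at 40 uM (final) was turned over for 30 min at room temperature by 150 nM human 12hLO, pH 7.0 Hepes buffer, after 15 min compound preincubation.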
Starred values were filed as active, the others as inactive; [ ] = remark or other dose. Most compounds without a hit are left out; they make up all but 5.8% or so of the library. Unless noted, calls come from the whole dose curve; as a rule, active = well fitted curve in the direction sought with a large enough effect; inconclusive = small, poorly fitted or top-dose-only effect, or another doubt; inactive = no such curve, though single readings can be large; an effect the other way counts as inactive or inconclusive. Potency is the fitted concentration of half-maximal effect.

`O=C(c1cccc([N+](=O)[O-])c1)n1nc(-c2ccccc2)nc1NCc1ccccc1` gave MCF10A rerep 6%, KB-3-1 tox inconclusive, SW480 rereplic -4%, KB-V1 cytotox inactive, PINK1 expr mod 2% and 12-LOX inh -23%.
Screening CCCCc1c(-c2ccccc2OC)ncn1CCc1cccc(F)c1 returned KB-3-1 tox inconclusive, KB-V1 cytotox 16µM*, PINK1 expr mod inconclusive and 12-LOX inh -31%.
Screening CCNC(=O)NC(=O)C(C)Sc1nc2ccccc2o1 (stereo unspecified) returned 12-LOX inh -11%.
Cc1ccnc(NC(=O)CSc2ccc3c(c2)OCCO3)c1 was read as MCF10A rerep 3%, KB-3-1 tox inactive, SW480 rereplic -5%, KB-V1 cytotox 18µM*, PINK1 expr mod -1% and 12-LOX inh -28%.
Screening CC(C)C(C)(C#N)NC(=O)CSc1ncnc2sc(-c3ccccc3)cc12 (stereo unspecified) returned MCF10A rerep 14%, KB-3-1 tox inactive, SW480 rereplic -1%, KB-V1 cytotox 23µM* and 12-LOX inh -8%.
O=c1c2ccccc2n2c(=S)[nH]nc2n1-c1ccccc1 was read as MCF10A rerep 1%, KB-3-1 tox inactive, SW480 rereplic -14%, KB-V1 cytotox inactive, PINK1 expr mod -1% and 12-LOX inh inconclusive.
For CCCCn1c(=O)[nH]c(=O)c2c1nc(COC(=O)C1CCCCC1)n2CC the results were 12-LOX inh -24%.
For CCCCN(Cc1ccccc1)S(=O)(=O)c1cc(Br)cc2c1N(C(C)=O)C(C)C2 (stereo unspecified) the results were MCF10A rerep 2%, KB-3-1 tox inactive, SW480 rereplic -1%, KB-V1 cytotox 21µM*, PINK1 expr mod 0%[38.3 µM] and 12-LOX inh 19%.
For COCCCn1c2nc3ccccc3nc2c2c(=O)n(CC3CCCO3)cnc21 (stereo unspecified) the results were MCF10A rerep 6%, KB-3-1 tox inactive, SW480 rereplic 3%, KB-V1 cytotox inactive, PINK1 expr mod -2% and 12-LOX inh 7%.
For O=C1c2cccc3cccc(c23)C(=O)N1c1nccs1 the results were MCF10A rerep 0%, KB-3-1 tox inactive, SW480 rereplic -10%, KB-V1 cytotox inactive, PINK1 expr mod -9%[38.3 µM] and 12-LOX inh -29%.
CCN1CCN(c2ccc(NC(=O)Cc3ccccc3)cc2)CC1 was read as MCF10A rerep -3%, KB-3-1 tox inactive, SW480 rereplic -4%[9.22 µM], KB-V1 cytotox inactive, PINK1 expr mod 0% and 12-LOX inh 23%.
`c1ccc(CNc2nc(-c3ccoc3)nc3ccccc23)cc1` gave PINK1 expr mod 5% and 12-LOX inh 16µM*.
For CCC(=O)N1CCN(c2ccc(NC(=O)c3ccc(Br)o3)cc2)CC1 the results were MCF10A rerep 3%, KB-3-1 tox inactive, SW480 rereplic 21µM*, KB-V1 cytotox inactive, PINK1 expr mod 1% and 12-LOX inh -4%.
Screening CC1CCCN(C(=O)C2CCN(C(=O)Nc3ccccc3)CC2)C1 (stereo unspecified) returned MCF10A rerep 14%, KB-3-1 tox inactive, SW480 rereplic -13%, KB-V1 cytotox inactive, PINK1 expr mod -1% and 12-LOX inh 6%.
Cc1ccc2cc(/C=C/C(=O)NC3CCCC3)oc2c1 was read as 12-LOX inh -32%.
For NC(=O)Cn1c(=O)n(CCc2ccccc2)c(=O)c2c3c(sc21)CCCC3 the results were MCF10A rerep -6%, KB-3-1 tox inactive, SW480 rereplic inconclusive, KB-V1 cytotox 4.1µM*, PINK1 expr mod -2%[38.3 µM] and 12-LOX inh -3%.
CCOc1ccc(N2C(=O)/C(=C/c3cc(OC)c(OC)c(OC)c3)N(CC(=O)OC)C2=S)cc1 was read as MCF10A rerep 23µM*, KB-3-1 tox inactive, SW480 rereplic 14%, KB-V1 cytotox inconclusive, PINK1 expr mod 4% and 12-LOX inh 47%.
`CCOc1cccc(/C=C/c2ccc3cccc(O)c3n2)c1OC` gave MCF10A rerep 14%, KB-3-1 tox inconclusive, SW480 rereplic 10%, KB-V1 cytotox inactive, PINK1 expr mod 2% and 12-LOX inh inconclusive.
Screening CCOC(=O)c1sc(NC(=O)c2cc(-c3ccc(C)cc3)nc3ccccc23)c(C#N)c1C returned MCF10A rerep inconclusive, KB-3-1 tox inconclusive, SW480 rereplic 1%, KB-V1 cytotox 3.3µM*, PINK1 expr mod inconclusive and 12-LOX inh inconclusive.
`COc1ccc2cc(C(c3nnnn3CCc3ccccc3)N3CCCC(C)C3)c(=O)[nH]c2c1` (stereo unspecified) gave MCF10A rerep -37%, KB-3-1 tox inactive, SW480 rereplic 9%, KB-V1 cytotox 18µM* and 12-LOX inh inconclusive.
For COc1ccc(Cn2c(-n3nc(C)cc3C)nc3c2c(=O)n(CC(N)=O)c(=O)n3C)cc1 the results were 12-LOX inh 12%.
`COc1ccc(-c2ccc3c(c2)C2CC3CCN2)cc1` (stereo unspecified) gave MCF10A rerep 21µM*, KB-3-1 tox inactive, SW480 rereplic 27%, KB-V1 cytotox inactive, PINK1 expr mod 0% and 12-LOX inh inconclusive.
For COc1ccc(NC(=S)Nc2cc(-c3ccccc3)[nH]n2)cc1Cl the results were MCF10A rerep inconclusive, KB-3-1 tox inactive, SW480 rereplic inconclusive, KB-V1 cytotox inactive, PINK1 expr mod 14%[38.3 µM] and 12-LOX inh inconclusive.
`CCCc1cc(=O)oc2cc(OCC(N)=O)ccc12` gave 12-LOX inh -5%.
Cc1ccc2oc(-c3cc(NC(=O)/C=C/c4ccco4)ccc3Cl)nc2c1 was read as KB-3-1 tox inactive, KB-V1 cytotox inactive, PINK1 expr mod 6% and 12-LOX inh inconclusive.
C=CCN1C(=O)/C(=C2/Sc3ccc(OC)cc3N2C)SC1=Nc1ccccc1 was read as MCF10A rerep inconclusive, KB-3-1 tox inactive, SW480 rereplic 7.3µM*, KB-V1 cytotox inactive, PINK1 expr mod 10% and 12-LOX inh 0%.
Screening Cc1oc2cc(OCCN3CCN(CCO)CC3)ccc2c(=O)c1-c1ccc(Br)cc1 returned 12-LOX inh 35µM*.
Cc1onc(-c2ccccc2)c1C(=O)N/N=C/c1ccc([N+](=O)[O-])s1 was read as MCF10A rerep inconclusive, KB-3-1 tox inactive, SW480 rereplic inconclusive, KB-V1 cytotox inconclusive, PINK1 expr mod 7% and 12-LOX inh inconclusive.
Screening CCN1C(=O)NC(c2ccc(Br)s2)C(C(=O)OC)=C1C (stereo unspecified) returned 12-LOX inh -14%.

Compound activity: PubChem BioAssay, National Center for Advancing Translational Sciences (NCATS)
